Screening data deposited in PubChem BioAssay by National Center for Advancing Translational Sciences (NCATS).
Most compounds without a hit are left out; they make up all but 12% or so of the library.
RORg inh: blocks mouse ROR gamma transcriptional activity. P51450. Potency, µM (top dose mostly 53.6 µM), for inactives: at the top dose activity change, negative = inhibition, usual class: inhibitors. Drosophila S2 Gal4-RORgamma UAS-luciferase reporter, 20 h. hit rate 5.4% among 310,000; further: nearly all actives have a fitted effect of over 60% in size
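Schneider cells (Drosophila), stable Gal4 DBD–ROR gamma + UAS-luc; 1 hr cmpd preincubation; Cu2+ induction 700 uM final; 20 hr ambient; luminescence.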
VP16 counter: counter-screen for ROR gamma inhibitors: Gal4-VP16 reporter; Potency, µM (highest dose often 53.6 µM), inactives show at the highest dose activity, negative = inhibition, usual class: inhibitors; Drosophila S2 Gal4-VP16 UAS-luciferase, luminescence, 20 h; hit rate 3.5% among 310,000;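 further: Gal4-VP16 expression switched on by copper sulfate through the metallothionein promoter; nearly all actives have a fitted effect of over 50% in size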
PLK1 PBD inh: PLK1 (human) polo-box domain binding inhibition. P53350. Plk1 PBD binding of FITC phosphopeptide, fluorescence polarization. Potency, µM, for the others: max response, negative = inhibition, hits mostly inhibitors. hit rate 2.8% among 360,000. AID 720504; further: series mostly up to about 57 µM; nearly all actives have a fitted effect of over 65% in size
Sfp PPTase inh: inhibitors of Bacillus subtilis Sfp phosphopantetheinyl transferase; hit rate 3.5% among 310,000; Biochemical Sfp PPTase activity, qHTS; AID 1490; Q9F4F7; Potency, µM, inactives show largest response in the series, negative = inhibition, actives largely listed as inhibitors;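 further: the enzyme is Sfp with the accession as filed and its product quenches rhodamine fluorescence; 0% = enzyme reaction without inhibitor and -100% = no enzyme wells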
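With Hepes-Na pH 7.6 buffer containing 10 mM MgCl2, Sfp (15 nM) modified BHQ-2-YbbR (12.5 uM) using rhodamine-CoA (5 uM). Two reads 30 minutes apart at 525/598 nm yielded each well's rate.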
ALDH1A1 inh: blocks purified human ALDH1A1 activity | P00352 | Purified ALDH1A1, NADH fluorescence, propionaldehyde substrate | Potency, µM (doses to about 75.3 µM), without a hit: at the top dose activity, negative = inhibition, hits mostly inhibitors | hit rate 7.3% among 220,000; active means well fitted inhibition curve with a large enough effect, not every such curve was filed as active; inconclusive means small, poorly fitted or top-dose-only effect, or another doubt; inactive means no such curve, though single readings can be large or run the other way;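 further: plate controls were no enzyme wells and a reference inhibitor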
Target sequence (P00352 whole entry, looked up): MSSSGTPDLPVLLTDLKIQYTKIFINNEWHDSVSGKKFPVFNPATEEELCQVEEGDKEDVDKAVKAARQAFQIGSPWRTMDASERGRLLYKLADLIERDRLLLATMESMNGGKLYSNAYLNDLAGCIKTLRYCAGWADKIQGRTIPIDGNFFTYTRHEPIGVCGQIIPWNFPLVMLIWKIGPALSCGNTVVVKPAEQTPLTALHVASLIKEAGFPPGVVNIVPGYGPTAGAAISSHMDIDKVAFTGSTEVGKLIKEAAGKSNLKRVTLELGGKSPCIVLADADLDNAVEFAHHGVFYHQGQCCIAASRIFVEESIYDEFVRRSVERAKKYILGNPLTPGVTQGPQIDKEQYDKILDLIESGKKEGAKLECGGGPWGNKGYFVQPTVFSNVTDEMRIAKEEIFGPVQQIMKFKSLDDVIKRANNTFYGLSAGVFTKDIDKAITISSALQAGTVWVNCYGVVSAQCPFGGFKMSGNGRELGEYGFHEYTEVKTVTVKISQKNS
Starred values were filed as active, the others as inactive; u = inconclusive; x = no result given; [ ] = dose if it differs, or a comment. Unless noted, the call rests on the fitted dose curve; in most records, active means well fitted curve in the direction sought with a large enough effect; inconclusive means small, poorly fitted or top-dose-only effect, or another doubt; inactive means no such curve, though single readings can be large; an effect the other way counts as inactive or inconclusive. Unless noted, on the % scale 0 is the no-effect control and ±100 the full control effect; potency means the concentration at half of the fitted maximal effect.

SMILES | RORg inh | VP16 counter | PLK1 PBD inh | Sfp PPTase inh | ALDH1A1 inh
O=C1OCCC1=COCCCCCCOC=C1CCOC1=O | x | x | -3.3% | x | x
S=c1[nH]nc(C2CCCCC2)n1/N=C/c1ccc(Cl)cc1 | 0.355µM* | 7.94µM* | 29.9µM* | u | x
Cc1nc(Nc2cnc(/C=C/c3cc(C(=O)Nc4cccc(C(F)(F)F)c4)ccc3C)cn2)cc(N2CCNCC2)n1 | u | u | 20.0% | 50.1µM* | x
N=C(c1ccc2ccccc2c1)c1ccccc1Cc1ccccc1 | x | x | x | x | 2.6%[13.5 µM]
c1ccc(C(c2nnnn2C2CCCCC2)N2CCc3ccccc3C2)nc1 (stereo not given) | -6.4%[10 µM] | 1.1% | -19.0% | 79.4µM* | u
CCOC(=O)C(=O)C1=C(N2CCOCC2)/C(=C\c2ccc(F)cc2)CC1 | 28.4% | -26.9% | -4.8% | -7.9% | 12.6µM*
CC(=O)OCC(=O)[C@@]1(O)CCC2C3CCC4=CC(=O)C=CC4(C)C3C(O)C[C@]21C (stereo not given in full) | 1.2% | -0.2% | x | 14.6% | -8.6%
COc1ccc(C(=O)C[C@@H]2OC[C@H](Cc3ccccc3)N2S(=O)(=O)c2ccc(C)cc2)cc1OC | x | x | 2.1% | x | x
COc1ccc(NC(=S)NCC2CCCO2)c(OC)c1 (stereo not given) | -39.4% | 0.5% | -22.1% | 7.2% | -5.8%
CCCC[C@@H]1Cc2[nH][nH]c(=O)c2[C@H](c2ccc(C(C)C)cc2)O1 | x | x | 9.47µM* | x | x
COc1ccc([C@H]2C[C@@H](O)C[C@@H](CCn3cc(-c4ccccc4)nn3)O2)cc1 | x | x | 6.5% | x | x
Cc1cc(C)c(S(=O)(=O)c2ccc(F)cc2)c(C)c1 | x | x | 1.7% | x | x
CC(C(=O)Nc1nc(-c2ccc(F)cc2)cs1)N1C(=O)C2CC=CCC2C1=O (stereo not given) | x | x | -2.4% | x | x
CC(=O)Nc1ccc(/C=N/Nc2nc3ccccc3[nH]2)cc1 | u | -5.1% | -3.0% | 10µM* | -3.4%
COc1ccc([N+](=O)[O-])cc1NC(=S)NC(NC(C)=O)C(Cl)(Cl)Cl (stereo not given) | -5.0% | -0.2% | 26.7µM* | -5.0% | x
CC(C)c1ccc(CN2C(=O)NC3(CCCCCC3)C2=O)cc1 | 26.1% | 1.0% | 26.7µM* | 14.9% | x
CCOC(=O)C1(C)CCN1C(=O)c1cncc(Br)c1 (stereo not given) | x | x | 5.7% | x | x
CN(C)S(=O)(=O)c1cccc(C(=O)OCC(=O)Nc2ccc3c(c2)OCCO3)c1 | x | x | -3.2% | x | x
CC(=O)c1sc(=S)n(Cc2ccccc2)c1C | -26.8% | 4.5% | 2.9% | 8.9% | x
Cc1ccc(S(=O)c2ccc(NC(=O)C3CC3)cc2C#N)cc1 (stereo not given) | 25.3% | u | 10.6µM* | 17.3% | -8.7%
O=C(CSc1ccccn1)Nc1nonc1[N+](=O)[O-] | 5.62µM* | 5.01µM* | u | 44.7µM* | x
COc1ccc(Oc2ncc3nc(-c4ccc(OC)cc4)c(=O)n(CCC#N)c3n2)cc1 | 0.3% | -11.1% | x | 19.8% | u
COC(=O)c1ccccc1NC1CC(=O)N(c2c(C)cccc2C)C1=O (stereo not given) | u | -3.0% | -9.1% | 28.2µM* | u
C/C(N)=C(/C#N)C(=O)CSc1ncnc2ccccc12 | -11.3% | 2.8% | 26.7µM* | -6.2% | 4.7%
Cn1c(=O)c2cc(NC(=O)CCc3ccc4c(c3)OCO4)ccc2n1Cc1ccc(F)cc1 | x | x | -6.7% | x | x
SMILES | RORg inh | VP16 counter | PLK1 PBD inh | Sfp PPTase inh | ALDH1A1 inh
C/C(=N/NC(N)=S)c1ccc(Br)s1 | 1.12µM* | 5.01µM* | -18.2% | -0.7% | 22.4µM*
Cc1ccc(/C=N/n2c(C)nc3ccccc3c2=O)s1 | -16.0% | 5.5% | x | 23.4% | -10.6%
Cc1ccc(C2CC(c3cccs3)=NN2S(=O)(=O)c2ccc(C)cc2)cc1 (stereo not given) | -2.1% | -10.5% | 16.7% | -6.1% | -3.9%
CCN1CCN(c2ncnc3c2c(-c2ccccc2)cn3-c2ccc(F)cc2)CC1 | 10.6% | 3.7% | -4.5% | 39.8µM* | u
CCN(CC)S(=O)(=O)c1cc(C(=O)Nc2cc(C)[nH]n2)ccc1Cl | -21.5% | 2.1% | 3.7% | 0.7% | x
Cc1ccc(NC(=O)CSCC(=O)NCCc2ccccc2)c(C)c1 | x | x | -4.4% | x | x
CCC(=O)Nc1cc(C(C)C)c(O)cc1C | -25.9% | -4.9% | -5.7% | 21.4% | 8.9%
O=C(Nc1ccc(CN2CCCCC2)cc1)Nc1ccc(Br)cc1Cl | 23.4% | -12.8% | -11.2% | 79.4µM* | -15.7%
O=c1[nH]c(N2CCOCC2)nc2ncn(Cc3ccccc3)c12 | -5.1% | -0.6% | -3.5% | 7.2% | -5.0%
CCOC(=O)C1(Cc2ccccc2)CCCN(C(=O)COc2ccccc2OC)C1 (stereo not given) | x | x | 1.5% | x | x
Cc1cc(C(=O)N/N=C/c2ccc([N+](=O)[O-])cc2)c2ccccc2n1 | u | -2.0% | -6.8% | -9.3% | 4.1%
CCN(CC)C(=S)S | u | 3.55µM* | x | 44.7µM* | x
CCN(CC)CC#CC(O)(c1ccccc1)c1ccccc1 | -15.9% | -2.6% | -8.9% | 22.6% | 8.7%
Cc1cc(C(=O)N2CCc3ccccc3C2)n[nH]1 | 3.8% | 19.8% | -3.6% | 15.4% | x
COc1ccc(O)c(/C=N/NC(=S)NCCc2ccccc2)c1 | 3.16µM* | 7.08µM* | -2.6% | -1.0% | x
Cc1cc(C)c(C#N)c(SCCS(=O)(=O)Cc2ccccc2)n1 | u | 1.9% | -11.0% | -1.6% | 6.31µM*
CCOC(=O)c1ccc(NC(=O)CN2C(=O)C(C)SC(C)C2=O)cc1 (stereo not given) | 24.5% | -12.4% | -6.6% | 12.5% | 0.8%
COc1cccc2cc(C(C)N(CCCN3CCOCC3)C(=S)Nc3cccc(C)c3C)oc12 (stereo not given) | 11.2µM* | -8.2%[10 µM] | -12.7% | 13.9% | -10.5%
Cc1noc(C)c1C(=O)OC(C)C(=O)c1ccc(C(C)(C)C)cc1 (stereo not given) | x | x | 3.8% | x | x
Cc1ccc(S(=O)(=O)NCc2ccc3c(c2)cc(C)n3C)cc1 | u | -2.2% | -15.4% | 8.5% | 20µM*
O=C(COC(=O)c1ccccc1SCC(=O)N1CCCC1)NCc1ccc(F)cc1 | x | x | -19.4% | x | x
Cc1ccc(OCCn2cc(/C=N/NC(=O)c3ccncc3)c3ccccc32)cc1 | 5.01µM* | 11.2µM* | 15µM* | 0.2% | -9.4%
CCSc1nnc(NC(=O)CC)s1 | 2.0% | 7.5% | -13.5% | -5.2% | 3.9%
C=C(C)CN=C1NN=C(c2cc(C)n(-c3ccc(C)cc3)c2C)CS1 | -34.2% | 10.5% | -5.3% | -7.0% | 12.6µM*
COc1ccc(C2=NS(=O)(=O)N(C)C(C(=O)Nc3ccc(C(C)=O)cc3)=C2)cc1OC | 13.9% | 15.8µM* | -11.3% | 7.0% | x
COC(=O)C1=C(C)N(Cc2ccco2)C(=O)/C1=C\c1ccc([N+](=O)[O-])cc1 | -2.8% | -3.6% | -26.6% | 20µM* | 15µM*
C[C@@H]1CN([C@@H](C)CO)C(=O)CCCn2nncc2CO[C@@H]1CN(C)C(=O)Nc1cccc(C(F)(F)F)c1 | x | x | 8.7% | x | x
